Reference: PubChem BioAssay (NCI)
About 83,000 compounds went through this panel and 20% of them were active in at least one assay; those are over-represented in the sample as a whole.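 Assay: single dose, 48 h. Readout: percent growth (0 = no net growth; negative = cell death). Active: <10.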 Calls of active or inactive are those of the source.

Assays:
Experiment in all cases: NCI-60 one-dose screen, 48 h (100 = growth as untreated, 0 = no growth, -100 = all killed)
Settings in all cases: 10 µM unless noted
[1] = test system: EKVX NSCLC
[2] = test system: SN12C renal
[3] = test system: UO-31 renal
[4] = test system: TK-10 renal
[5] = test system: ACHN renal
[6] = test system: CAKI-1 renal
[7] = test system: A498 renal
[8] = test system: CCRF-CEM leukemia
[9] = test system: MOLT-4 leukemia

Measured: growth

C[C@@H](Oc1cc(C(=O)Nc2ccc(C(=O)N3CCN(C)CC3)cc2)nnc1N)c1c(Cl)ccc(F)c1Cl
inactive: [1] 72.5% | [2] 64.5% | [3] 48.4% | [4] 79.4% | [5] 91.8% | [6] 75.5% | [7] 65% | [8] 55.9% | [9] 34.8%

CC1(COc2ccc3c(c2)ncn3-c2ccc3cccc(N4CCC(N)CC4)c3n2)COC1
inactive: [1] 34.6% | [2] 32.4% | [4] 32% | [6] 22.9% | [7] 85.1%
active: [3] -3.3% | [5] 2.83% | [8] 2.15% | [9] -4.11%

CC(=O)NCC(=O)N1[C@@H]2CC[C@H]1c1ccc(Nc3ncc(C(F)(F)F)c(NC4CCC4)n3)cc12
inactive: [1] 69.1% [2.5 µM] | [2] 37.8% [2.5 µM] | [4] 43.7% [2.5 µM] | [5] 38.6% [2.5 µM] | [6] 20.5% [2.5 µM] | [7] 14.7% [2.5 µM] | [8] 40.2% [2.5 µM] | [9] 20% [2.5 µM]
active: [3] 2.84% [2.5 µM]

CNC(=O)c1cc(Oc2ccc3nc(NC(=O)Nc4ccc(Cl)c(C(F)(F)F)c4)sc3c2)ccn1
inactive: [2] 15.6% | [6] 53.4% | [7] 30% | [8] 27.8% | [9] 38%
active: [1] 9.24% | [3] -7.14% | [4] -55.1% | [5] -22.2%

CCCCCc1ccc(C)cc1OC(=O)CCl
inactive: [1] 117% | [2] 110% | [3] 66.9% | [4] 105% | [5] 105% | [6] 91.7% | [7] 105% | [8] 102% | [9] 102%

C[C@@H](N)c1ccc(C(=O)Nc2ccnc3[nH]ccc23)cc1
inactive: [1] 67% | [2] 51.8% | [3] 13.4% | [4] 46.2% | [5] 36.7% | [6] 20.6% | [7] 56.9% | [8] 25.5% | [9] 42.2%

Nc1ccc(S(=O)(=O)O)c2cc(S(=O)(=O)O)cc(O)c12
inactive: [1] 101% | [2] 102% | [3] 107% | [4] 105% | [5] 104% | [6] 100% | [7] 107% | [8] 102% | [9] 101%

C[C@@H](Oc1cc(-n2cnc3ccc(CN4CCN(C)CC4)cc32)sc1C(N)=O)c1ccccc1C(F)(F)F
active: [7] -23% | [8] 6.03% | [9] -7.58%
inactive: [1] 38.9% | [2] 15.6% | [3] 16.6% | [4] 52.2% | [5] 31.1% | [6] 28.3%

CN1CC[C@@H](c2c(O)cc(O)c3c(=O)cc(-c4ccccc4Cl)oc23)[C@@H]1CO
inactive: [2] 12.4% | [8] 13.4%
active: [1] 0.493% | [3] -5.4% | [4] 5.71% | [5] 4.44% | [6] 5.86% | [7] -60.4% | [9] 1.59%
